From PubChem
BRCA1 expr act = increases BRCA1 expression | MCF7-BRCA1-FFLuc reporter, luminescence, 48 h; response scale: scaled: vehicle 0%, 10 µM genistein 100% | Potency, µM (doses to about 46.1 µM), for inactives: at the top dose activation, actives largely listed as activators | 1.1% of 380,000 active | AID 624202; further: potency means the concentration at half of the fitted maximal effect; nearly all actives have a fitted effect of over 80% in size
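MCF7-BRCA1-FFLuc, 2000 cells/well; 2 h attach, 37 °C/5% CO2; compound 48 h; luciferase substrate 15 min; luminescence end-point. Norm. to genistein 10 microM max activation and DMSO; concentration-response curves fitted.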
Giardia kill = kills Giardia lamblia; AID 540267; 0.15% of 340,000 active; Giardia lamblia trophozoite viability; activity change, % at 7.66 µM, hits read low; in the data active means activity change below about -80%; inconclusive means between about -30% and that limit;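 further: parasites exposed to compound for two days anaerobically before the ATP read; on the % scale 0 is the no-effect control and ±100 the full control effect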
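Each well holds 100 Giardia trophozoites and compound. After two days (48 hrs) at 37 deg C in anaerobic conditions, ATP is quantified by luminescence.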
RORgamma inh = inhibitors of mouse ROR gamma transcriptional activity; P51450; Drosophila S2 Gal4-RORgamma UAS-luciferase reporter, 20 h; Potency, µM (top dose mostly 53.6 µM), without a hit: top-dose activity change, negative = inhibition, most hits filed as inhibitors; 5.4% of 310,000 active; further: potency means the concentration at half of the fitted maximal effect; on the % scale 0 is the no-effect control and ±100 the full control effect; nearly all actives have a fitted effect of over 60% in size
Target sequence (P51450 whole entry, looked up, the tested form may be a part): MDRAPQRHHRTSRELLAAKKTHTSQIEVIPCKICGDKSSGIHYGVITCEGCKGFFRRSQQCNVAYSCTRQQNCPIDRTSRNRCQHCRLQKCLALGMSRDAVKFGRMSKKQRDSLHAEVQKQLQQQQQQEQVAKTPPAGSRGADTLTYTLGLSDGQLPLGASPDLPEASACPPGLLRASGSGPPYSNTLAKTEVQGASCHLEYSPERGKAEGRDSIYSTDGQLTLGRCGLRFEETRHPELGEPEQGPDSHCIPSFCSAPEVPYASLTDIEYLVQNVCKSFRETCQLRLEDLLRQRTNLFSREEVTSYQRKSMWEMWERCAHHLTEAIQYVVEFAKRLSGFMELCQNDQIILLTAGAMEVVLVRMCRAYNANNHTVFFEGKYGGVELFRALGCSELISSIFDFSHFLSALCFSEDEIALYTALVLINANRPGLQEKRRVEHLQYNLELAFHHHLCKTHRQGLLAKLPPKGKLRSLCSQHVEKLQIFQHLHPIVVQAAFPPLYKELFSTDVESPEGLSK
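Stably transfected Drosophila Schneider cells are the test system, with ROR gamma fused to Gal4 and luciferase under UAS control; luminescence is read after 20 hr of 700 uM copper sulfate induction at ambient temperature.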
p53 reactivation = restores transcriptional activity of mutant p53; H1299 p53-A138V BP100-luciferase reporter, luminescence, 24 h; 0.063% of 320,000 active; AID 504706; Potency, µM (titrated, usually from 92.2 µM), without a hit: top-dose activity change, positive = activation, usual class: activators; further: potency means the concentration at half of the fitted maximal effect; % of control where 0% means no effect; nearly all actives have a fitted effect of over 45% in size
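H1299 (p53-null), stable ts p53-A138V + BP100-Luc; 1000 cells/well, Opti-MEM/10% FBS; cpd 4 pt, 1:5; 24 h, 37 deg C, 5% CO2; detection reagent 10 min RT; luminescence.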
ELG1 DNA repair = blocks ELG1-dependent DNA repair in HEK293T cells | 2.3% of 330,000 active | HEK293T ELG1-luciferase reporter, luminescence, 16 h; DNA damage induced by 5-fluorouridine | Potency, µM (highest dose often 46.1 µM), inactives show top-dose activity change, negative = inhibition, most hits filed as inhibitors; further: potency means the concentration at half of the fitted maximal effect; on the % scale 0 is the no-effect control and ±100 the full control effect; nearly all actives have a fitted effect of over 55% in size
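HEK293T cells expressing luciferase-tagged ELG1 (2,000/well) received 5-Fluorouridine plus compound or DMSO for 16 hr at 37 °C. Luciferase was read by ONE-Glo luminescence after 30 min at room temperature.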
Gal4-VP16 FLuc = Gal4-VP16 reporter inhibition counter-screen; Drosophila S2 Gal4-VP16 UAS-luciferase, luminescence, 20 h; Potency, µM (series often up to 53.6 µM), for inactives: at the top dose activity, negative = inhibition, most hits filed as inhibitors; 3.5% of 310,000 active;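 further: Gal4-VP16 expression switched on by copper sulfate through the metallothionein promoter; potency means the concentration at half of the fitted maximal effect; on the % scale 0 is the no-effect control and ±100 the full control effect; nearly all actives have a fitted effect of over 50% in size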
* marks the source's active call; other numbers are inactive results; [ ] = dose if it differs, or a comment. Hits are enriched below; roughly 7.6% of the tested compounds scored in any of these assays. Unless noted, the call rests on the fitted dose curve; in most records, active means well fitted curve in the direction sought with a large enough effect; inconclusive means small, poorly fitted or top-dose-only effect, or another doubt; inactive means no such curve, though single readings can be large; an effect the other way counts as inactive or inconclusive.

Screening COCCOC(=O)C1=C(C)NC(=S)NC1/C=C/c1ccccc1 (centres undefined) returned BRCA1 expr act -16%, Giardia kill 4, RORgamma inh 13%[10 µM], p53 reactivation -15%, ELG1 DNA repair 5.8µM* and Gal4-VP16 FLuc 0%.
For CN(C(=O)CSc1ccc(S(=O)(=O)N2CCCCC2)cn1)c1ccccc1 the results were BRCA1 expr act -13%, Giardia kill 5, p53 reactivation 0% and ELG1 DNA repair -3%.
`CN(CC(=O)Nc1c(Cl)cccc1Cl)C(=O)Cn1[nH]c(=O)c2ccccc2c1=O` gave BRCA1 expr act -32%, Giardia kill -14, p53 reactivation 11% and ELG1 DNA repair -2%.
For COc1cc(C)ccc1OCc1cc(C(=O)NCc2ccncc2)no1 the results were BRCA1 expr act 7.9µM*, Giardia kill inconclusive, RORgamma inh 34%, p53 reactivation inconclusive, ELG1 DNA repair inconclusive and Gal4-VP16 FLuc 5%.
For Cc1ccc(C(=O)N/N=C\c2ccc([N+](=O)[O-])s2)cn1 the results were BRCA1 expr act -53%, Giardia kill inconclusive, RORgamma inh 2.8µM*, p53 reactivation -1%, ELG1 DNA repair inconclusive and Gal4-VP16 FLuc 3.2µM*.
Screening COCC(=O)N1CCCC(C)(C(=O)Nc2cccc(Oc3ccccc3)c2)C1 (centres undefined) returned BRCA1 expr act 19%.
`CC1(C)Cc2nc3n[nH]c(N)c3cc2CO1` gave BRCA1 expr act 5%, Giardia kill -9, RORgamma inh -4%, p53 reactivation 24%, ELG1 DNA repair 6% and Gal4-VP16 FLuc 4%.
Screening COc1ccc(-c2nc(CN3CCN(C(=O)c4ccco4)CC3)c(C)o2)c(OC)c1C returned BRCA1 expr act -36%, Giardia kill -24, RORgamma inh inconclusive, p53 reactivation 6%, ELG1 DNA repair 12µM* and Gal4-VP16 FLuc 3%.
For Cc1ccc(NC(=O)COc2ccc(-c3nnco3)cc2)cc1S(=O)(=O)N1CCOCC1 the results were BRCA1 expr act -14%, Giardia kill 19, RORgamma inh inconclusive, p53 reactivation -3%, ELG1 DNA repair 18µM* and Gal4-VP16 FLuc 4%.
Screening O=C(N/N=C(\CC(=O)c1cccs1)C(F)(F)F)c1ccncc1 returned BRCA1 expr act -20%, Giardia kill -1, RORgamma inh -19%, p53 reactivation 5%, ELG1 DNA repair inconclusive and Gal4-VP16 FLuc -29%.
For c1ccc2c(c1)[nH]c1c(NCC3CCCO3)ncnc12 (centres undefined) the results were BRCA1 expr act -62%, Giardia kill 4, RORgamma inh inconclusive, p53 reactivation -10%, ELG1 DNA repair 15µM* and Gal4-VP16 FLuc inconclusive.
`CCCCCCC(C)n1[nH]c(=O)c2c(C)cc(=O)[nH]c21` (centres undefined) gave BRCA1 expr act -17%, Giardia kill 29, RORgamma inh 7.1µM*, p53 reactivation 4%, ELG1 DNA repair inconclusive and Gal4-VP16 FLuc 4µM*.
Screening COc1ccsc1NC(=O)OCc1ccc(Cl)cc1 returned BRCA1 expr act 13µM*, Giardia kill -26, RORgamma inh 27%, p53 reactivation 10%, ELG1 DNA repair inconclusive and Gal4-VP16 FLuc -6%.
COc1ccc(CCNC(=O)c2cc(C(=O)c3cc(Cl)ccc3O)cn(CCc3ccc(OC)cc3)c2=O)cc1 was read as BRCA1 expr act -64%, Giardia kill -11, RORgamma inh inconclusive, p53 reactivation 0%, ELG1 DNA repair inconclusive and Gal4-VP16 FLuc -7%.
Screening Cc1ccc2c(c1)CCCN2C(=O)c1ccncc1 returned BRCA1 expr act 2%, Giardia kill -12, RORgamma inh -5%, p53 reactivation -1%, ELG1 DNA repair -19% and Gal4-VP16 FLuc 7%.
`Cc1cc(=O)[nH]c2nc(N)ccc12` gave BRCA1 expr act 5%.
Screening N=C1SC(c2ccccc2)C(=O)N1c1ncc(Cc2ccccc2)s1 (centres undefined) returned BRCA1 expr act -6%, Giardia kill 41, RORgamma inh 7.1µM*, p53 reactivation 19%, ELG1 DNA repair inconclusive and Gal4-VP16 FLuc 7.9µM*.
`CCNc1ccc(Br)cc(C(=O)/C=C/c2ccc(Cl)cc2)c1=O` gave BRCA1 expr act -79%, Giardia kill -3, RORgamma inh -35%, p53 reactivation -28%, ELG1 DNA repair 21µM* and Gal4-VP16 FLuc inconclusive.
Screening O=C(COc1ccc(Cl)cc1Cl)N/N=C/CCc1ccccc1 returned BRCA1 expr act -4%, Giardia kill -17, RORgamma inh -31%, p53 reactivation 6%, ELG1 DNA repair 14% and Gal4-VP16 FLuc -3%.
Screening CCOc1ccc(Oc2ccccc2NC(=O)C2=COCCO2)cc1 returned BRCA1 expr act -34%, Giardia kill 5, p53 reactivation 0% and ELG1 DNA repair -16%.
O=C(CCC1CCN(C(=O)Cc2c(F)cccc2F)CC1)NC1CC1 was read as BRCA1 expr act 18%, Giardia kill -18, RORgamma inh -3%, p53 reactivation 5%, ELG1 DNA repair 1% and Gal4-VP16 FLuc -12%.
CC(Cc1ccccc1)C(=O)Nc1ccc(Br)cc1 (centres undefined) was read as BRCA1 expr act 28%, Giardia kill 27, RORgamma inh 5%, ELG1 DNA repair inconclusive and Gal4-VP16 FLuc -1%.
`C/C(=N\NC(=O)c1c(Cl)c(C)nn1C)c1cccc(NC(=O)COc2ccc(Cl)cc2)c1` gave BRCA1 expr act -3%, Giardia kill 2, RORgamma inh 12%, p53 reactivation 4%, ELG1 DNA repair 16µM* and Gal4-VP16 FLuc -27%.
For CCN(CC)c1ccc2cc(C=O)c(=O)oc2c1 the results were BRCA1 expr act -16%, Giardia kill -1, RORgamma inh -11% and Gal4-VP16 FLuc -4%.
For CC1=C(C(=O)OC(C)C)C(c2ccsc2)NC(=O)N1C (centres undefined) the results were BRCA1 expr act -15%, Giardia kill -4, RORgamma inh 6%, p53 reactivation -2%, ELG1 DNA repair -13% and Gal4-VP16 FLuc 0%.
`COCCn1c(SCC(=O)N(C)C2CCS(=O)(=O)C2)nc2ccccc2c1=O` (centres undefined) gave BRCA1 expr act 40%, Giardia kill -28, RORgamma inh 2%, p53 reactivation 4%, ELG1 DNA repair 7% and Gal4-VP16 FLuc -9%[10 µM].
For COc1cc(OC)cc(-c2nc(SCC(=O)Nc3ccccc3F)n[nH]2)c1 the results were BRCA1 expr act -22%, Giardia kill 2, RORgamma inh 3%, p53 reactivation 11%, ELG1 DNA repair 7% and Gal4-VP16 FLuc 0%.
`Cc1ccc(N=c2ssnc2Cl)cc1` gave BRCA1 expr act 0%, Giardia kill -16, RORgamma inh 13µM*, p53 reactivation 5%, ELG1 DNA repair inconclusive and Gal4-VP16 FLuc inconclusive.
